According to publication PMC4336329 (PLoS ONE, 2015):
The campaign covered roughly 310,000 compounds. About 14,000 (4.5%) showed an effect of 50% or more. The effect is printed as a negative number. The sample as a whole holds a higher share of strong results than the screen did.

The molecules below were run against human ether-à-go-go-related gene (hERG) potassium channel (human, UniProt Q12809) (assay: primary screen, population patch clamp on CHO cells stably expressing hERG; higher = less effect of the substance).
Chain of human ether-à-go-go-related gene (hERG) potassium channel (Q12809 whole entry, looked up): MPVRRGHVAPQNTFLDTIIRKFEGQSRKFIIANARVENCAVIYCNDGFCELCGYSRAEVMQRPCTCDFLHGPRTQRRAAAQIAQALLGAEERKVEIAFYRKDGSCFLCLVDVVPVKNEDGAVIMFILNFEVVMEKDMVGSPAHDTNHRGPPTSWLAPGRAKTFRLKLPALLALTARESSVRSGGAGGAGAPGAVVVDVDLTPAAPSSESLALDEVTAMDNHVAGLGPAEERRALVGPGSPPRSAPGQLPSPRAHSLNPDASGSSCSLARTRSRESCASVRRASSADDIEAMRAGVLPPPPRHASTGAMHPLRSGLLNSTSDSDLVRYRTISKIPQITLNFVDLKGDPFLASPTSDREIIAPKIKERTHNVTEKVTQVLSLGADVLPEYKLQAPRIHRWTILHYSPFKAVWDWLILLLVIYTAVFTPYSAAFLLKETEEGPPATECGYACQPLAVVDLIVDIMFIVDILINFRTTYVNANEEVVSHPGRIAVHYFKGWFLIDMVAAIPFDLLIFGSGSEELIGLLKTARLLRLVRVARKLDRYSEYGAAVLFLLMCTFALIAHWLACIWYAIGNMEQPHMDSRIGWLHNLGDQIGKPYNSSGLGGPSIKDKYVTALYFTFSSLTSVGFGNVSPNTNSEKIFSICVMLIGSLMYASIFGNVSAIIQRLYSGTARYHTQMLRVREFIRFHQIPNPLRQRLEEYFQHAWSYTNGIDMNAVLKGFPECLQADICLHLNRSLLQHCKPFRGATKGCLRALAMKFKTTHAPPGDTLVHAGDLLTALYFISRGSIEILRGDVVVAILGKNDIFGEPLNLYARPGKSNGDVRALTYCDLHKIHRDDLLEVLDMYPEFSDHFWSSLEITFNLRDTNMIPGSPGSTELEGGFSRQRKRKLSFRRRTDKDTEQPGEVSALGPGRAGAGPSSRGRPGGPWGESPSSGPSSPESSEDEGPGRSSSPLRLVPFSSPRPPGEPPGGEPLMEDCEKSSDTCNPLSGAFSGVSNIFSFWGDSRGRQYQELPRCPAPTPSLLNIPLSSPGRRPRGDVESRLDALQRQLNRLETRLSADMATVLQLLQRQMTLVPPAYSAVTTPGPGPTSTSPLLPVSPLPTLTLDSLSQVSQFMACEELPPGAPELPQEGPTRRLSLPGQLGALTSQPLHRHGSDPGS
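Note: peak tail current of the secondary pulse compared with the same well before compound.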

Structure (SMILES)	hERG current change (%, negative = inhibition) at 10uM
CCn1c(SCC(=O)Nc2ccc3c(c2)OCCO3)nnc1-c1ccncc1	0.979%
CC(C)Oc1ccc(CN2CCCC(CO)(Cc3ccc(F)cc3)C2)cc1 (stereo not drawn)	-58.7%
Cc1ccccc1-c1cc(C(=O)N/N=C/c2cccnc2)c2ccccc2n1	-3.87%
COc1ccc(C(=O)N/N=C/c2ccc(OC(=O)c3cccc4ccccc34)c([N+](=O)[O-])c2)cc1	3.57%
Cc1ccccc1N1CCN(C2CCCN(C(=O)CCC(F)(F)F)C2)CC1 (stereo not drawn)	-47.3%
CCCCC(=O)Nc1ccc(NC(=O)c2ccco2)cn1	10.1%
Cc1noc(C)c1C(=O)Nc1nc(-c2ccccc2Cl)cs1	-0.869%
OC1(c2ccc(Cl)cc2)CCN(Cc2nc(-c3cnccn3)no2)CC1	-1.35%
COC(=O)C(C)Oc1cc(C)cc2oc(=O)c3c(c12)CCC3 (stereo not drawn)	-12.7%
CCOC(=O)N1CCN(CCC(=O)Nc2ccc(OC(F)(F)F)cc2)CC1	-63.3%
Cc1cc(C)c(S(=O)(=O)Nc2ncn[nH]2)cc1C	42.8%
CC(=O)Nc1ccc(NC(=O)COC(=O)c2cc([N+](=O)[O-])ccc2N2CCOCC2)cc1	0.326%
Cc1ccc(-c2csc(NC(=O)c3ccc([N+](=O)[O-])o3)n2)cc1	6.85%
Cc1cc(C)cc(N(CCC(=O)Nc2nnc(C3CC3)s2)S(=O)(=O)c2ccc(Cl)cc2)c1	4.63%
CN(C)S(=O)(=O)c1ccc(N2CCCC2)c(C(=O)Nc2nc(-c3cc(F)ccc3F)cs2)c1	0.334%
CCOC(=O)c1c(N)n(Cc2ccco2)c2nc3ccccc3nc12	-61.9%
O=C1CC(N2CCN(c3ccc(F)cc3)CC2)C(=O)N1c1ccc(F)cc1 (stereo not drawn)	1.07%
NC(=O)c1cccnc1Nc1cccc(F)c1	-4.36%
Cc1ccccc1C(OCC(O)CN1CCCCC1CCO)c1ccccc1 (stereo not drawn)	-61.6%
CN1CCC(=O)N([C@H](CN=[N+]=[N-])c2ccccc2)CC1	6.65%
CCCCNC(=O)C1CCN(C/C(C)=C/c2ccccc2)CC1.O=C(O)C(=O)O	-63%
COc1ccc(CC2(CO)CCN(Cc3cccn3-c3ccccn3)CC2)cc1	-75.4%

Structure (SMILES)	hERG current change (%, negative = inhibition) at 10uM
O=C(CCCc1ccccc1)c1ccccc1	18.5%
CCOc1ncccc1C(=O)Nc1cccc(-c2nnc3n2CCCCC3)c1	-19.6%
Cc1ccc(-n2c3c(cc(C(=O)NCC(=O)c4ccccc4)c2=O)C(=O)CCC3)cc1	10.2%
COc1ccc(C(=O)NC2CC3CCCC(C2)N3Cc2ccccc2)cc1 (stereo not drawn)	-53.5%
O=C(Cc1ccc([N+](=O)[O-])cc1)NC1CCCCCC1	7.55%
O=C(NCC1CCCO1)C1CCN(C2CCN(Cc3cccs3)CC2)CC1 (stereo not drawn)	-64.2%
CN(CC(N)=O)S(=O)(=O)c1ccc(F)cc1	-15.7%
Cc1cc(OCc2cc(C(=O)NC3CCC3)no2)cc(C)c1Cl	3.82%
COc1cc(OC)cc(C(=O)NNC(=O)Cc2ccc(OC)c(S(=O)(=O)N3CCOCC3)c2)c1	-1.89%
CN1CCC(NC(=O)Cc2c(F)cccc2Cl)CC1	-1.52%
NC(=O)CCCC1=NS(=O)(=O)c2ccccc2N1	11.5%
CC1(c2ccc(OC(F)F)cc2)NC(=O)N(CC(=O)Nc2ccc(S(N)(=O)=O)cc2)C1=O (stereo not drawn)	1.64%
CC(C(=O)NC1CCCc2ccccc21)N1CCN(c2ccc(F)cc2)CC1 (stereo not drawn)	-35.6%
COc1ccc(CCNC(=O)C/C(C)=N/NC(=O)C2CCCCC2)cc1OC	8.79%
COc1cc(CNCCSc2nnnn2C)cc(Br)c1OCc1ccc(F)cc1.Cl	-43.9%
CC(C)CNC(=O)c1ccccc1-c1ccccc1C(=O)O	19.5%
CCOCC(=O)Nc1cc([N+](=O)[O-])ccc1OC	15.7%
CCN(CC)S(=O)(=O)c1ccc(N2CCOCC2)c(NC(=O)COc2ccccc2C#N)c1	-3.3%
COc1ccc(C(=S)N2CCOCC2)cc1OS(=O)(=O)c1ccc(Br)cc1	-70%
Cc1ccc(CN2CCC(CNC(=O)C3CCCN(c4ncnc5c4nc4n5CCCCC4)C3)CC2)cc1 (stereo not drawn)	-45%
CN(Cc1nc(-c2ccccc2)no1)C(=O)c1ccc2c(c1)OCO2	-20.5%
CC(C(=O)O)n1cc(Cl)cn1 (stereo not drawn)	8.82%

Structure (SMILES)	hERG current change (%, negative = inhibition) at 10uM
Nc1c(C(=O)CSc2nccn2-c2ccc(Cl)cc2)c(=O)[nH]c(=O)n1C1CC1	17.5%
Cc1ccc(-n2cc(CN3CCNC(=O)CC3)c(-c3cccc(C)c3)n2)cc1	-0.817%
CCN(CC)CCn1c2c(c(SCC(=O)Nc3cccc4ccccc34)nc1=O)CCC2	-62.7%
COc1ccc(/C=N/NC(=O)c2ccccc2F)cc1CN1CCN(c2ccc(F)cc2)CC1	-76.2%
Cc1ccc(C(=O)c2oc3ccccc3c2N)cc1	-7.77%
Cc1ccc(NC(=O)CSCC(=O)OCc2cc(=O)oc3cc(O)ccc23)c(C)c1	-53.2%
COc1ccc(CNC(=O)COC(=O)c2ccc3ncsc3c2)cc1OC	14.5%
CN(Cc1ccccc1)C1CCN(Cc2ccccc2[N+](=O)[O-])CC1.O=C(O)C(=O)O	-59.6%
Cc1cc([N+](=O)[O-])cc(C)c1OCC(=O)N/N=C/c1ccc(OC(=O)c2ccccc2Br)cc1	4.23%
O=C(NCCS(=O)(=O)N1CCN(c2ccccc2F)CC1)c1ccco1	-16.5%
COc1cc(C(=O)N/N=C/c2sc(N3CCOCC3)nc2-c2ccccc2)cc(OC)c1OC	3.33%
Cc1ccc(CS(=O)Cc2ccc(C(=O)N3CCOCC3)o2)cc1 (stereo not drawn)	-33.3%
CCCNC(=O)NCc1ccc(N2CCCC2=O)cc1	8.43%
Cc1ccc(C(=O)Nc2ccccn2)cc1S(=O)(=O)N1CCOCC1	-5.72%
O=C(/C=C/C=C/c1ccc2c(c1)OCO2)N1CCCCC1	-8.23%
Br.CCCCCCCCn1c2c(c(=N)c3c1CCC3)CCCC2	-76.1%
CSC1=N/C(=C\c2ccc3c(c2)OCO3)C(=O)S1	12.3%
CCn1c(CNC(=O)COc2ccc(C(C)C)cc2)nnc1SCC(=O)Nc1ccc(F)cc1	-49.4%
CCOC(=O)Oc1ccc2oc(=O)cc(C)c2c1	15.9%
N#Cc1cc2sc3nnc(-c4ccncc4)n3c2cc1C#N	-54%
Cl.N=c1ccn(Cc2cccc(Cl)c2)cc1	2.03%
CCN(CC(=O)NCc1cccs1)C(=O)CN(C)S(=O)(=O)c1ccc(C)cc1	-27.3%
